From PubChem BioAssay (NCATS)
Values joined by “and” are separate entries in the source; they are usually repeats but may differ in a detail not shown here. Equal entries are not always repeated. Records with an inconclusive call do not appear. Active and inactive are the calls of the source. Unless noted, calls follow the shape of the dose curve; as a rule, active = well fitted curve in the direction sought with a large enough effect; inconclusive = small, poorly fitted or top-dose-only effect, or another doubt; inactive = no such curve, though single readings can be large; an effect the other way counts as inactive or inconclusive.

Tests used:
[1] = target: Glucocorticoid receptor (Homo sapiens) (UniProt P04150); assay: GR-GFP Redistribution (AID 450;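 active = compounds whose dose series gives a full or clear partial fitted curve of increased nuclear translocation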; also: potency is read from the fitted curve at half-maximal effect); conditions: U2OS GR-GFP nuclear translocation, laser cytometry, 2 h
[2] = target: Glucocorticoid receptor (Homo sapiens) (UniProt P04150); assay: GR-EFC Redistribution (AID 451; calls by dose curve; also: potency is read from the fitted curve at half-maximal effect); conditions: CHO-K1 GR-EFC translocation, beta-gal luminescence, 2 h
Outline: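 CHO-K1 cells stably expressing nuclear-localized β-gal enzyme acceptor and GR fused C-terminally to the enzyme donor fragment; ligand-driven nuclear translocation restores β-gal by complementation. Compounds titrated up to 46 uM final, 2 h at 37 °C; luminescence read.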

[3] = target: Mitogen-activated protein kinase 10 (Mus musculus) (UniProt Q61831); assay: JNK3 AlphaScreen Assay (AID 530; active = well fitted curve in either direction with a large enough effect, not every such curve was filed as active;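 also: kinase came from lysate of stimulated human HepG2 cells; signal reports phosphorylation of biotinylated GST-cJun 1-79 at Ser73 with 10 µM ATP; % is scaled to controls: 0 for no effect and ±100 for the full control effect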)
Outline: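 Phosphorylation of biotinylated GST-cJun(1-79) at Ser73 is measured by AlphaScreen proximity luminescence. Enzyme is JNK3 in HepG2 lysates activated with interleukin-1beta and tumor necrosis factor alpha; ATP is 10 uM final.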

[4] = target: 3',5'-cyclic-AMP phosphodiesterase 4B (Homo sapiens) (UniProt Q07343); assay: qHTS Assay for Inhibitors of PDE-IV (AID 607; active = well fitted activation curve with a large enough effect in the main read-out, with a control signal flat, not every such curve was filed as active; also: % of control where 0% means no effect)
3',5'-cyclic-AMP phosphodiesterase 4B (Homo sapiens), sequence (Q07343 whole entry, looked up): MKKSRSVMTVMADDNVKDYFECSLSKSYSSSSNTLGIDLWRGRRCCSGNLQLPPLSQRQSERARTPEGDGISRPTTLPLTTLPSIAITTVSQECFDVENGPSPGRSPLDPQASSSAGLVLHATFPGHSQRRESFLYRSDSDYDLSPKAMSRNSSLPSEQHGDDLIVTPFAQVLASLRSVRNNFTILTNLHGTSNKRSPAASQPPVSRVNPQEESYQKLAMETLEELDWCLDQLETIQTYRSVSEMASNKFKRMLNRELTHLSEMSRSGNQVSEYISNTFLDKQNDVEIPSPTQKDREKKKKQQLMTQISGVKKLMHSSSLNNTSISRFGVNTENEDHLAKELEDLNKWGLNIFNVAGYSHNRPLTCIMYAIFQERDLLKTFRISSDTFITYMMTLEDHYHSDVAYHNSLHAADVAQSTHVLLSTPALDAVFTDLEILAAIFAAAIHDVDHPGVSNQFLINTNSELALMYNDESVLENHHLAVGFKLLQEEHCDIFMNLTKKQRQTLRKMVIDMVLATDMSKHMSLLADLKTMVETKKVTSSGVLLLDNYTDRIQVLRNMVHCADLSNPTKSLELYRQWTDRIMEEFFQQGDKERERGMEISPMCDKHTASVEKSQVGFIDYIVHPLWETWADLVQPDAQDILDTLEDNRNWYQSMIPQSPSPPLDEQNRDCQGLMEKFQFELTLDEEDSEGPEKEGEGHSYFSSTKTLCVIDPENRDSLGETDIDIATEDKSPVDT
Outline: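 ACTOne HEK293 cells carry a modified cAMP-gated CNG channel and express endogenous PDE4; plated 1000 cells/well, compounds up to 22.9 uM final. Membrane-potential dye fluorescence (ex 535/em 590) was read; parental cells received 10 uM forskolin + 100 uM RO 20-1724.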

[5] = qHTS Assay for Lipid Storage Modulators (AID 1519; calls by dose curve); conditions: Drosophila S3 cells, BODIPY lipid droplet/cell ratio, laser cytometry, cells loaded with oleic acid; for activity change, negative = inhibition: at 57.5 µM (top of the series)
Outline: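 Cells seeded at 5,000 per well were treated with compounds over a concentration series and loaded with oleic acid (400 uM, as added). Lipid droplet fluorescence (488 nm excitation, 500-530 nm channel) was read by laser-scanning cytometry and normalized to 20 uM Triacsin C.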

[6] = target: Ubiquitin carboxyl-terminal hydrolase 1 (Homo sapiens) (UniProt O94782); assay: Inhibitors of USP1/UAF1: Pilot qHTS (AID 504865);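 also: rhodamine fluorescence freed from ubiquitin-rhodamine substrate followed over time; top concentration of the series differs between compounds; % is scaled to controls: 0 for no effect and ±100 for the full control effect; nearly all actives have a fitted effect of over 35% in size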
Ubiquitin carboxyl-terminal hydrolase 1 (Homo sapiens), sequence (O94782 whole entry, looked up): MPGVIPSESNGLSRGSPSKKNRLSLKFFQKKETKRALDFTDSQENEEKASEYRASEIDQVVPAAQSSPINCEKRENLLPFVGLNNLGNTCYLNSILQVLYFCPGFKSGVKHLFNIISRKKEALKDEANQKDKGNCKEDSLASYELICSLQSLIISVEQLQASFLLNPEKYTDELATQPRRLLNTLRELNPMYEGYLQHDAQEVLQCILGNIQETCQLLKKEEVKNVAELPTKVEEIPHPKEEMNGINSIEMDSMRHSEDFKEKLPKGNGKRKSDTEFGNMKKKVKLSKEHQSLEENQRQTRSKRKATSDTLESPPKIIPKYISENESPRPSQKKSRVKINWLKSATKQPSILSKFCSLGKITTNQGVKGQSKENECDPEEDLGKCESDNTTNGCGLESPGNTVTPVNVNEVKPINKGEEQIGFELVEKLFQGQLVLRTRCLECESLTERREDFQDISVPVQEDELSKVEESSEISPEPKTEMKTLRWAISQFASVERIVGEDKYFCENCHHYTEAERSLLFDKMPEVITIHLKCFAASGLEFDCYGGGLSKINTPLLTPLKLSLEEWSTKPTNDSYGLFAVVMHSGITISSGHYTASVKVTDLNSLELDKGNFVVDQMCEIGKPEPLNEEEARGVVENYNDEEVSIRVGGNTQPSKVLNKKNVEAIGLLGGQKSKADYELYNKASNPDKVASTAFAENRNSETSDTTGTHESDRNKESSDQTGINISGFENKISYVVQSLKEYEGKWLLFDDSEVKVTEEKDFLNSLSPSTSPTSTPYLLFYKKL
Outline: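 In 50mM HEPES pH 7.8 containing 0.5mM EDTA, 1mM TCEP, 0.1 mg/ml BSA and 0.01% Tween-20, 1nM USP1/UAF1 is exposed to compound for 15 min, then Ub-Rho (150nM final) is added and fluorescence is read over time.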

[7] = target: DNA dC->dU-editing enzyme APOBEC-3G (Homo sapiens) (UniProt Q9HC16); assay: qHTS for inhibitors of Vif-A3G interactions: Validation (AID 588379); also: 0% is about no effect
DNA dC->dU-editing enzyme APOBEC-3G (Homo sapiens), sequence (Q9HC16 whole entry, looked up): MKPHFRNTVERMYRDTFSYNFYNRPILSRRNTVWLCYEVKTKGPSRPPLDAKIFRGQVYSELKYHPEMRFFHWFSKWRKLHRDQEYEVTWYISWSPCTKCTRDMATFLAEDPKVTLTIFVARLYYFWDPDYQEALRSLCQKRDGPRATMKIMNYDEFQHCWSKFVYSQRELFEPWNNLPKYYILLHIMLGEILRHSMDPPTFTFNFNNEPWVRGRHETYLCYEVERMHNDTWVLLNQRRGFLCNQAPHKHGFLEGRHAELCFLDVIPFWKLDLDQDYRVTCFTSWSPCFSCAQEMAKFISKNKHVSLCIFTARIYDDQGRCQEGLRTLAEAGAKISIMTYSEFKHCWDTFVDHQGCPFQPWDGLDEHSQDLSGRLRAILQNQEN
Outline: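 Yellow fluorescence (Ex 488, Em 500-530) of Vif-coexpressing HeLa A3G-eYFP cells, scanned by Acumen cytometer, reports blocked A3G degradation. Cells plated at 700/well overnight at 37 deg C before compound addition, then a further overnight compound incubation at 37 deg C.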

[8] = system: Zika virus NS2B-NS3 protease; assay: Primary screen GU AMC qHTS for Zika virus inhibitors (AID 1347154);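 also: 0% = no-inhibitor control and -100% = no-enzyme control; nearly all actives have a fitted effect of over 70% in size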
Outline: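 Unlinked Zika NS2B hydrophilic domain/NS3 protease domain noncovalent complex (25 nM final) in 10 mM Tris-HCl pH 8.0, 0.01% Tween 20, with AMC peptide substrate. Fluorescence (ex 340, em 450 nm) change over 15 min, room temperature; percent inhibition fitted to 4-parameter Hill equation.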

[9] = Primary qHTS for small molecule stabilizers of the endoplasmic reticulum resident proteome: Secreted ER Calcium Modulated Protein (SERCaMP) assay (AID 1508630); also: % is scaled to controls: 0 for no effect and ±100 for the full control effect
Outline: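 The SH-SY5Y reporter protocol was run at 3 concentrations up to 38.3 uM (primary) or 11 concentrations (follow-up): 16 h compound, 100 nM thapsigargin for 4 h, then extracellular luciferase luminescence.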

[10] = target: Cytochrome P450 1A2 (Homo sapiens) (UniProt P05177); assay: p450-cyp1a2 (AID 410; calls by dose curve; also: potency is read from the fitted curve at half-maximal effect;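 as to activity change, negative = inhibition: -100% = full effect of reference inhibitor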)
Cytochrome P450 1A2 (Homo sapiens), sequence (P05177 whole entry, looked up): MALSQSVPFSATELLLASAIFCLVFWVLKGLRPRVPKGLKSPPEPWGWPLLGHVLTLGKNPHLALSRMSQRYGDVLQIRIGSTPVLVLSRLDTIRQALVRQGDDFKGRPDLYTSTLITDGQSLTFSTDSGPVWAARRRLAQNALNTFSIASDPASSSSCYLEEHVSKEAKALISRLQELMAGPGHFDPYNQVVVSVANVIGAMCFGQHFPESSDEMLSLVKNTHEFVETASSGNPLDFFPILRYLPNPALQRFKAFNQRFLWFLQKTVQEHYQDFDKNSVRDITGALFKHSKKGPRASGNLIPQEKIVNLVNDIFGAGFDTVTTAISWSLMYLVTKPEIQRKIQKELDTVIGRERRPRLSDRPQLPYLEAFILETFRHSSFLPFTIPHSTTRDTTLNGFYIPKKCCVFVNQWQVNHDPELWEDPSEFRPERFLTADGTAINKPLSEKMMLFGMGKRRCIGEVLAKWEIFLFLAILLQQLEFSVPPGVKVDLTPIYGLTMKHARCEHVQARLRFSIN
Outline: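 Luminescent demethylation readout: Luciferin-ME (100uM, equal to Km) turned over by 20nM CYP1A2 for 60 min at room temperature after NADPH regeneration addition, following 10 min compound preincubation. Normalization used 57 uM furafylline as full inhibition.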

[11] = target: Guanine nucleotide-binding protein G(i) subunit alpha-1 (Homo sapiens) (UniProt P63096); assay: qHTS Assay for Inhibitors of RGS12 GoLoco Motif Activity (Green Fluorophore) (AID 879);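 also: 0% = labeled peptide with Gαi1 and full inhibition = labeled peptide alone without protein; negative values mean loss of peptide binding seen as reduced polarization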
Guanine nucleotide-binding protein G(i) subunit alpha-1 (Homo sapiens), sequence (P63096 whole entry, looked up): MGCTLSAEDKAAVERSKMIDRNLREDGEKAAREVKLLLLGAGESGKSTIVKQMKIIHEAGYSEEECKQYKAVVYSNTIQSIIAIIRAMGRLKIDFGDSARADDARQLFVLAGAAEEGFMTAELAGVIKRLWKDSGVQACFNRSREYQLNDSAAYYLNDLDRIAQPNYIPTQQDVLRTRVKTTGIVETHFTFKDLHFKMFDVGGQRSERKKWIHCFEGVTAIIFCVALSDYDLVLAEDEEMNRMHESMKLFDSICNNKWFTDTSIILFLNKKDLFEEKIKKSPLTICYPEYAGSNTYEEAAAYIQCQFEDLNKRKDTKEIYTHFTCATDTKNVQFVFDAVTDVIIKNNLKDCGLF
Outline: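 A drop in FITC polarization marked displacement of the FITC-tagged RGS12 GoLoco peptide (10 nM) from Gαi1 (50 nM). Compounds were incubated 10 min at room temperature in Tris pH 7.5 buffer containing 150 mM NaCl, 0.1 mM GDP and 0.05% NP40; unlabeled peptide titration served as control.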

[12] = target: Pyruvate kinase (Leishmania mexicana) (UniProt Q27686); assay: qHTS Validation Assay for Inhibitors of Leishmania Mexicana Pyruvate Kinase (AID 945);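 also: 0% = DMSO only neutral control wells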
Pyruvate kinase (Leishmania mexicana), sequence (Q27686 2-499 E452W): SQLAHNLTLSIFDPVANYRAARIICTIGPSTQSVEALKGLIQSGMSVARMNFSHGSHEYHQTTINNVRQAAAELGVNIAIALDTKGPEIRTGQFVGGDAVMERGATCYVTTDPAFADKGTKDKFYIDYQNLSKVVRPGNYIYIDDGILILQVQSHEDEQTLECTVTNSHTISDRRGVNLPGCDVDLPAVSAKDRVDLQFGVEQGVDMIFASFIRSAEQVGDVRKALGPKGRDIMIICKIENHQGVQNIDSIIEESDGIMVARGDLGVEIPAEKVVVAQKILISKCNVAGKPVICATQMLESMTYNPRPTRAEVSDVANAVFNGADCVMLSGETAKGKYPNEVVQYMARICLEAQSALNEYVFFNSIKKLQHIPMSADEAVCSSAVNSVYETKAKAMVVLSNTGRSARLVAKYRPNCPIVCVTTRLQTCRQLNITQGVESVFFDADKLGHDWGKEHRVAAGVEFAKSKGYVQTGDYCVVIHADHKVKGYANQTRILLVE
Outline: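 Mutant LmPYK (E451W), 0.2 nM, plus 0.5 mM PEP and 0.1 mM ADP in 50 mM imidazole pH 7.2 containing 0.01% Tween 20 and 0.05% BSA. Incubated 1 h at room temperature; luminescence via PKLight, normalized to DMSO.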

[13] = target: Pyruvate kinase PKM (Homo sapiens) (UniProt P14618); assay: qHTS Assay for Activators of Human Muscle Pyruvate Kinase (AID 954; active = well fitted curve in the direction sought with a large enough effect, not every such curve was filed as active;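 also: 0% = uninhibited enzyme and -100% = no enzyme or full thiadiazolimine inhibition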)
Pyruvate kinase PKM (Homo sapiens), sequence (P14618 whole entry, looked up): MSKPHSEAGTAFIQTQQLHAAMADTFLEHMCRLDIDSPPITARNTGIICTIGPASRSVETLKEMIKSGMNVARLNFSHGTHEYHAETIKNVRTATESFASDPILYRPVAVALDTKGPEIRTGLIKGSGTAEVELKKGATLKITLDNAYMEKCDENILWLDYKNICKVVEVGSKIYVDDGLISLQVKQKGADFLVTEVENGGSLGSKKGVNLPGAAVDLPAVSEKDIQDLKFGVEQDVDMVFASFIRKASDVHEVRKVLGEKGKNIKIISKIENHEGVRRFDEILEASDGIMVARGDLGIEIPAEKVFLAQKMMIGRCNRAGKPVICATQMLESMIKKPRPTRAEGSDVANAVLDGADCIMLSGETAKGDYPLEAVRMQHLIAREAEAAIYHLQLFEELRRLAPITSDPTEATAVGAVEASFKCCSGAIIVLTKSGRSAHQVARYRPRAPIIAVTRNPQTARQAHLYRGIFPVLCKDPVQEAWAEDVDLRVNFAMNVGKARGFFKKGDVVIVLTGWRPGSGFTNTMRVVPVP
Outline: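 A coupled luminescent readout tracked ATP made from ADP by purified PKM2. Final conditions included 0.1 nM enzyme, PEP and ADP at 0.5 and 0.1 mM, pH 7.2 imidazole buffer with BSA, and a one-hour room-temperature reaction.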

[14] = target: Alpha-galactosidase A (Homo sapiens) (UniProt P06280); assay: Counterscreen for Glucocerebrosidase Inhibitors: qHTS Assay for Human alpha-Galactosidase at pH 4.5 (AID 992); also: 0% is about no effect
Outline: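 Citrate buffer pH 4.5, Tween-20 0.005%. Enzyme 2 nM, substrate 80 uM, 20 min RT. Stop pH 10. Fluorescence Ex 365/Em 440. AC50 by Hill fit.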

[15] = target: alpha-glucosidase (Oryza sativa, rice) (UniProt Q653V4); assay: Counterscreen for Glucocerebrosidase Inhibitors: qHTS Assay for Rice alpha-Glucosidase at pH 5.0 (AID 997);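 also: 0% = full activity with enzyme and -100% = basal without enzyme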
Outline: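 Endpoint fluorogenic assay at pH 5.0: compounds (0.7 nM to 77 uM) titrated against 4 nM rice enzyme and 400 uM 4-MU-alpha-glucoside for 20 min at room temperature; NaOH/glycine stop, read ex 365/em 440 nm, Hill-fitted AC50.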

[16] = target: Cytochrome P450 3A4 (Homo sapiens) (UniProt P08684); assay: qHTS Assay for Activators of Cytochrome P450 3A4 (AID 885); also: nearly all actives have a fitted effect of over 65% in size
Cytochrome P450 3A4 (Homo sapiens), sequence (P08684 whole entry, looked up): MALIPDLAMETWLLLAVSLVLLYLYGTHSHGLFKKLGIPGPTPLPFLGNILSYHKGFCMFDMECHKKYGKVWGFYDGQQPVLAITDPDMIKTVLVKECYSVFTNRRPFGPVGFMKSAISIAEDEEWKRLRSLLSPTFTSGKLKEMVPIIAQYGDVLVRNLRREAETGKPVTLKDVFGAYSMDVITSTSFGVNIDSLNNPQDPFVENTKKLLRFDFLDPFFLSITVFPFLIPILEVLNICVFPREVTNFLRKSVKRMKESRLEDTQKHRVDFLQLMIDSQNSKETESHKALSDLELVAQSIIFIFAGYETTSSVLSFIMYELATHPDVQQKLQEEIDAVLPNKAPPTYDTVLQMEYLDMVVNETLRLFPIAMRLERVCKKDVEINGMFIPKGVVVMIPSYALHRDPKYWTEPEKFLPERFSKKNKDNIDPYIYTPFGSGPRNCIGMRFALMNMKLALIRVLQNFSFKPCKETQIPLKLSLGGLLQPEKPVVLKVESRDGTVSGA
Outline: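 CYP3A4 activity: Luciferin-PPXE O-dealkylation, 25uM substrate, 200mM KPO4, RT throughout. Read-out is luciferase luminescence; higher values reflect activation.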

[17] = target: Cytochrome P450 2D6 (Homo sapiens) (UniProt P10635); assay: qHTS Assay for Inhibitors and Substrates of Cytochrome P450 2D6 (AID 891); also: potency is read from the fitted curve at half-maximal effect; nearly all actives have a fitted effect of over 60% in size
Cytochrome P450 2D6 (Homo sapiens), sequence (P10635 whole entry, looked up): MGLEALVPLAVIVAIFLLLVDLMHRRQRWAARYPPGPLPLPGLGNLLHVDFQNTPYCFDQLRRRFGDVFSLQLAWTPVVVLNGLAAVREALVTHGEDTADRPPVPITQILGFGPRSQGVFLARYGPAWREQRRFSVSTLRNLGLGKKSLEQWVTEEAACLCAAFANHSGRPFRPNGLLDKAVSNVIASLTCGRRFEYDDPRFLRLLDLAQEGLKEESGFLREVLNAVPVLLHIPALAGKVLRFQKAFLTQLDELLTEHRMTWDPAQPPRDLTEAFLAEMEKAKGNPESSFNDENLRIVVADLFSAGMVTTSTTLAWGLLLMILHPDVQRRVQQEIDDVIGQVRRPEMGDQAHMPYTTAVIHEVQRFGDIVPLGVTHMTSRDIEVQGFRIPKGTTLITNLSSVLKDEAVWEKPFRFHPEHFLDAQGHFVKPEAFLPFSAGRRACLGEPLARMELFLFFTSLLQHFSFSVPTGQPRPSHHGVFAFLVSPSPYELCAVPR
Outline: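 Luminescent read-out of luciferin formed by 5 nM human CYP2D6 demethylating 30 uM Luciferin-ME EGE (Km level) over 60 min at room temperature after NADPH regeneration addition. Data normalized to full inhibition by 1.43 uM quinidine.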

[18] = AP1 Signaling Pathway (AID 357; active = well fitted curve in either direction with a large enough effect, not every such curve was filed as active;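 also: ME-180 reporter cells stimulated with EGF at its EC50 level; % is scaled to controls: 0 for no effect and ±100 for the full control effect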)
Outline: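 Titration-series screen for positive or negative modulators of EC50 EGF-induced signaling in ME-180 cells carrying an AP-1-driven beta-lactamase reporter. After 5 hours at 37 degrees Celsius, CCF4 460nm/530nm emission ratio gave %Activity; AC50 values derived.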

[19] = NFAT Signaling Pathway (AID 444; active = well fitted curve in either direction with a large enough effect, not every such curve was filed as active;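 also: carbachol stimulus at about its EC50 of 1 µM final; % is scaled to controls: 0 for no effect and ±100 for the full control effect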); conditions: Jurkat NFAT-bla M1, carbachol, beta-lactamase ratio, 5 h
Outline: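 Jurkat cells carrying an NFAT-driven β-lactamase reporter and co-transfected muscarinic M1 receptor were treated with compound plus carbachol (1 uM final, an EC50 level) for 5 h at 37 °C. CCF4 loading followed for 1 h at RT; 460/530 nm ratio gave %activity.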

[20] = Stat Signaling Pathway (AID 446; active = well fitted curve in either direction with a large enough effect, not every such curve was filed as active)
Outline: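 Compound effects on IL-6-induced STAT reporter activity were measured in ME-180 cells. After overnight culture, cells were co-treated with 40 pM IL-6 for 5 hrs before beta-lactamase substrate loading at room temperature.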

[21] = measured here: cell count channel max response
[22] = measured here: lipid channel max response

O=C(O)/C=C\CO
-9.77%: max response [5, 22]
-10.2%: max response [5, 21]
inactive: Potency [1] > 46 µM | Potency [2] > 46 µM | outcome [3] | Potency [4] | activity change, negative = inhibition [5] 3.52% | Potency [6] | Potency [7] | Potency [8] | Potency [9]

CC[N+](CC)(CCCNC1=CC(=O)C(NCCC[N+](CC)(CC)Cc2ccccc2)=CC1=O)Cc1ccccc1
-3.95%: max response [5, 22]
-5.38%: max response [5, 21]
inactive: Potency [1] > 46 µM | Potency [2] > 46 µM | activity change, negative = inhibition [5] 3.42% | Potency [7] | Potency [8] | Potency [9]

N[C@@]1(C(=O)O)CC[C@H](C(=O)O)C1
-9.77% and 22.3% and -1.79%: max response [5, 21]
inactive: Potency [10] | Potency [1] > 46 µM | Potency [2] > 46 µM | outcome [3] | Potency [4] | outcome [11] | outcome [12] | outcome [13] | outcome [14] | outcome [15] | activity change, negative = inhibition [5] 1.47% and 9.82% and 2.9% | Potency [6] | Potency [7] | Potency [8] | Potency [9]
-7.89% and 39.1% and -2.3%: max response [5, 22]

C/C=C1/C[N@@+]2(C)CC[C@]34C(=C(C=O)[C@H]1C[C@H]32)Nc1ccccc14
inactive: Potency [8] | Potency [9]

COC(=O)/C=C\C(=O)N[C@@H]1CC[C@@]2(O)[C@H]3Cc4ccc(O)c5c4[C@@]2(CCN3CC2CC2)[C@@H]1O5
-10.5%: max response [5, 22]
-6.87%: max response [5, 21]
inactive: Potency [1] > 46 µM | Potency [2] > 46 µM | outcome [3] | Potency [4] | activity change, negative = inhibition [5] -0.127% | Potency [6] | Potency [7] | Potency [8] | Potency [9]

CCCn1c(C)c(C(=O)c2cccc3ccccc23)c2ccccc21
inactive: Potency [1] > 46 µM | Potency [2] > 46 µM | outcome [3] | Potency [7] | Potency [8] | Potency [9]
active: Potency [10] 2 µM

O=C1Nc2cc(Cl)c(Cl)cc2N2CCNC[C@H]12
inactive: Potency [1] > 46 µM | Potency [2] > 46 µM | outcome [3] | Potency [6] | Potency [7] | Potency [8] | Potency [9]

CNCCc1cnc[nH]1
inactive: Potency [10] | Potency [1] > 46 µM | Potency [2] > 46 µM | Potency [6] | Potency [7] | Potency [8] | Potency [9]

O=C1/C(=C\c2ccccc2)C[C@@]2(O)[C@H]3Cc4ccc(O)c5c4[C@@]2(CCN3CC2CC2)[C@@H]1O5
inactive: Potency [1] > 46 µM | Potency [2] > 46 µM | Potency [16] | Potency [6] | Potency [7] | Potency [8] | Potency [9]
active: Potency [10] 31.6 µM

CCC[C@@H]1CC2=CC(=O)CC[C@]2(C)[C@@H]2CC[C@@]3(C)[C@H](CC[C@]3(O)CCC(=O)O)[C@H]12
inactive: Potency [10] | Potency [1] > 46 µM | Potency [2] > 46 µM | outcome [3] | Potency [4] | Potency [6] | Potency [7] | Potency [8] | Potency [9]

COc1ccc(C[C@H]2NC[C@H](O)[C@@H]2OC(C)=O)cc1
active: Potency [17] 7.94 µM
inactive: Potency [10] | Potency [1] > 46 µM | Potency [2] > 46 µM | Potency [4] | Potency [6] | Potency [7] | Potency [8] | Potency [9]

CN1[C@@H]2CC[C@H]1CC(O[C@@H](c1ccccc1)c1ccc(Cl)cc1)C2 (stereo partly drawn)
inactive: outcome [18] | Potency [10] | outcome [20] | Potency [1] > 46 µM | Potency [2] > 46 µM | outcome [11] | Potency [16] | outcome [12] | outcome [13] | outcome [14] | outcome [15] | Potency [7] | Potency [8] | Potency [9]
active: activity change, negative = inhibition ([19]; at 38 µM (top of the series)) -69.3% | Potency [17] 1.26 µM and 1.58 µM

O=C1C2CCN(CC2)C1(CO)CO
inactive: activity change, negative = inhibition [18] 3.23% [at 7.69 µM] | Potency [10] | activity change, negative = inhibition ([19]; at 7.69 µM (top of the series)) -7.28% | activity, negative = inhibition [20] 4.51% [at 7.69 µM] | Potency [1] > 46 µM | Potency [2] > 46 µM and > 9.22 µM | outcome [3] | Potency [4] | Potency [7] | Potency [8] | Potency [9]

CN(C(=O)Cc1ccccc1)[C@H](CN1CCCC1)c1ccccc1
active: Potency [17] 3.16 µM
inactive: Potency [10] | Potency [1] > 46 µM | Potency [2] > 46 µM | outcome [3] | Potency [6] | Potency [7] | Potency [8] | Potency [9]

C[C@H](N)Cc1cnc[nH]1
inactive: outcome [18] | activity change, negative = inhibition ([19]; at 38 µM (top of the series)) 4.34% | outcome [20] | Potency [1] > 46 µM | Potency [2] > 46 µM | outcome [3] | Potency [4] | outcome [11] | outcome [12] | outcome [13] | outcome [14] | outcome [15] | Potency [6] | Potency [7] | Potency [8] | Potency [9]
